# Source: the OligoGym collection
# Molecular target: ITFG1
# Assay: pooled miR-30 sensor sort-seq; sequence = guide strand
# Settings: shRNA
# Further: reference of the scale not given here.
row,Sequence,sensor-assay potency score (higher = more potent)
1,TATTGCTGAAATCTTGTAGGAC,0.541
2,TACTTGTAGTGGTCAATGCTGG,-0.574
3,TATCAATGCACTGTGATTCTTG,0.396
4,TAATGTTTGATTTTGTCCCCAG,-0.0623
5,TAGATCACCATTGAAATCCATA,-0.916
6,TTATCTTACGAGGACAGTCATT,-1.41
7,TAACTTTAACAAAATAAGCATC,-1.35
8,TTTTTCTCTATCATCTGCTTTC,-0.602
9,TATACATGATATAAGGTCCAGG,-0.949
10,TTTAGGTCTGTCAGCTCCCAGT,-0.933

# Molecular target: ITFG2
# Assay: as above
# Settings: shRNA
row,Sequence,sensor-assay potency score (higher = more potent)
1,TTAACGTATCGTTATCAACGTC,-0.293
2,TTTGATGTTGCCAATTAGGTGA,-0.267
3,TAGATCTTCTGGTTGAAAGTGA,-0.00804
4,TAGGTGAGTGGAGACATTCTTG,-0.555
5,TAACGTATCGTTATCAACGTCT,0.345
6,TTTTCATCCACTTGGAAGCGGA,-0.742
7,ATCGTTATCAACGTCTCCGAGG,-1.09
8,TTTCTTGAGGGACACCAGCTGC,-0.971
9,TATCGTTATCAACGTCTCCGAG,-0.305
10,TTATACACAGACACCTTCCCGC,0.0194
11,TACACAGACACCTTCCCGCTGG,-0.00421
12,TTGAGGGAGCACACTGTGGTGG,-0.228

# Molecular target: ITGA2
# Assay: as above
# Settings: shRNA
row,Sequence,sensor-assay potency score (higher = more potent)
1,TAGGTCTGAACTTTGCACTGAA,-0.0543
2,TTGTCGGACATCTAGGACTAGA,-0.587
3,TTGACTGAGCGCTAACACCAGC,-1.15
4,TTCTGTTGGAATACTAGCGATT,-0.717
5,TGAACTGTGATTTCTGTCCTGC,0.82
6,TTGCATATTGAATTGCTCCGAA,0.0822
7,TTGCTTAGTAGGTCTGAACTTT,-0.177
8,TTTCGTAGCACTTCGTCGCCCA,0.484
9,TAAACAGGTAGACTCTTCCTTC,0.446
10,TACTTCTGTCCCATCAACCGGC,0.167
11,TAAATCTCCATAGCCATCCAAG,-1.12
12,TAGCACTTCGTCGCCCACCAGA,-1.01

# Molecular target: ITGAM
# Assay: as above
# Settings: shRNA
row,Sequence,sensor-assay potency score (higher = more potent)
1,TTCCTTGCCTTTCACCACCTGA,-0.688
2,TTAAACAAGATCTCAGCTGTGC,0.114
3,TTGAACTCCATGATTGCCTTGA,0.856
4,TCAGTGTCCAAGTTGAACCCAT,-0.0132
5,TTGCTGTCCACGTCCACGGAGC,-1.3
6,TATTGATGCTGCATGACCCGAC,0.154
